# PubChem BioAssay AID1159580 (chemical genetic matrix, 2015)
# Values joined by “and” are separate entries in the source; they are usually repeats but may differ in a detail not shown here. Equal values may be shown once. The whole screen tested about 5,500 compounds, of which about 2,000 (36%) were called active. Not shown: some 18% with an inconclusive outcome. Some of the results follow. A number with no mark means an inactive call. Cut-off read from the data, not from the text of the source: active = normalized growth mostly below about 0.91 (no sharp cut-off); inconclusive = no clear call, values can overlap the other calls; inactive = mostly above about 0.92.
# Experiment: chemical genetic growth profiling, strain panel (AID 1159580);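 note: tested at 20 µM; growth read once vehicle control cultures reached saturation at 30 °C; 1 = growth at the plate median or of vehicle wells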
# Settings: S. cerevisiae deletion strains, growth OD
compound,measurement,setting,value
COc1ccc(CCN2CCC(Nc3nc4ccccc4n3Cc3ccc(F)cc3)CC2)cc1,normalized growth,"locus YAL021C, strain ccr4, stronger effect = lower value",0.721 (active)
same,normalized growth,"locus YAL026C, strain drs2, stronger effect = lower value",0.783 (active)
same,normalized growth,"locus YAL030W, strain snc1, stronger effect = lower value",0.988
same,normalized growth,"locus YBL061C, strain skt5, stronger effect = lower value",0.969
same,normalized growth,"locus YBR009C, strain hhf1, stronger effect = lower value",0.936
same,normalized growth,"locus YBR021W, strain FUR4, stronger effect = lower value",0.821 (active)
same,normalized growth,"locus YBR023C, strain chs3, stronger effect = lower value",0.959
same,normalized growth,"locus YBR171W, strain sec66, stronger effect = lower value",0.992
same,normalized growth,"locus YBR229C, strain ROT2, stronger effect = lower value",0.972
same,normalized growth,"locus YBR231C, strain swc5, stronger effect = lower value",0.981
same,normalized growth,"locus YBR279W, strain paf1, stronger effect = lower value",0.954
same,normalized growth,"locus YCL011C, strain gbp2, stronger effect = lower value",0.935
same,normalized growth,"locus YCL016C, strain dcc1, stronger effect = lower value",0.919
same,normalized growth,"locus YCL029C, strain bik1, stronger effect = lower value",0.983
same,normalized growth,"locus YCL061C, strain MRC1, stronger effect = lower value",0.96
same,normalized growth,"locus YCL069W, strain vba3, stronger effect = lower value",0.953
same,normalized growth,"locus YCR088W, strain abp1, stronger effect = lower value",0.924
same,normalized growth,"locus YDL005C, strain med2, stronger effect = lower value",0.967
same,normalized growth,"locus YDL035C, strain GPR1, stronger effect = lower value",0.972
same,normalized growth,"locus YDL040C, strain nat1, stronger effect = lower value",0.985
same,normalized growth,"locus YDL074C, strain BRE1, stronger effect = lower value",0.935
same,normalized growth,"locus YDL101C, strain DUN1, stronger effect = lower value",0.984
same,normalized growth,"locus YDL134C, strain PPH21, stronger effect = lower value",0.983
same,normalized growth,"locus YDL185W, strain tfp1, stronger effect = lower value",0.984
same,normalized growth,"locus YDL192W, strain arf1, stronger effect = lower value",0.986
same,normalized growth,"locus YDR001C, strain nth1, stronger effect = lower value",0.972
same,normalized growth,"locus YDR069C, strain doa4, stronger effect = lower value",0.874 (active)
same,normalized growth,"locus YDR101C, strain arx1, stronger effect = lower value",0.992
same,normalized growth,"locus YDR137W, strain rgp1, stronger effect = lower value",1.18 [resistant] (active)
same,normalized growth,"locus YDR150W, strain NUM1, stronger effect = lower value",1
same,normalized growth,"locus YDR159W, strain sac3, stronger effect = lower value",0.986
same,normalized growth,"locus YDR162C, strain NBP2, stronger effect = lower value",0.986
same,normalized growth,"locus YDR195W, strain ref2",0.971
same,normalized growth,"locus YDR297W, strain sur2, stronger effect = lower value",0.999
same,normalized growth,"locus YDR318W, strain mcm21, stronger effect = lower value",0.984
same,normalized growth,"locus YDR334W, strain swr1, stronger effect = lower value",0.979
same,normalized growth,"locus YDR335W, strain msn5, stronger effect = lower value",0.959
same,normalized growth,"locus YDR388W, stronger effect = lower value",0.687 (active)
same,normalized growth,"locus YDR392W, strain spt3, stronger effect = lower value",0.742
same,normalized growth,"locus YDR502C, strain sam2, stronger effect = lower value",0.977
same,normalized growth,"locus YEL003W, strain gim4, stronger effect = lower value",0.96
same,normalized growth,"locus YEL037C, strain rad23, stronger effect = lower value",0.867 (active)
same,normalized growth,"locus YEL061C, strain CIN8 (second series), stronger effect = lower value",0.981
same,normalized growth,"locus YEL061C, strain CIN8, stronger effect = lower value",0.993
same,normalized growth,"locus YER015W, strain faa2, stronger effect = lower value",0.93
same,normalized growth,"locus YER016W, strain bim1, stronger effect = lower value",0.911 (active)
same,normalized growth,"locus YER110C, stronger effect = lower value",0.992
same,normalized growth,"locus YER111C, strain swi4, stronger effect = lower value",0.962
same,normalized growth,"locus YER155C, strain BEM2 (second series), stronger effect = lower value",0.822 (active)
same,normalized growth,"locus YER155C, strain BEM2, stronger effect = lower value",0.991
same,normalized growth,"locus YER167W, strain BCK2, stronger effect = lower value",0.973
same,normalized growth,"locus YFR010W, strain ubp6, stronger effect = lower value",0.838 (active)
same,normalized growth,"locus YGL078C, strain dbp3, stronger effect = lower value",0.985
same,normalized growth,"locus YGL086W, strain mad1, stronger effect = lower value",1.02
same,normalized growth,"locus YGL167C, strain pmr1, stronger effect = lower value",1
same,normalized growth,"locus YGL173C, strain kem1, stronger effect = lower value",0.982
same,normalized growth,"locus YGL227W, strain vid30, stronger effect = lower value",0.981
same,normalized growth,"locus YGL240W, strain doc1, stronger effect = lower value",0.978
same,normalized growth,"locus YGL248W, strain PDE1, stronger effect = lower value",0.985
same,normalized growth,"locus YGL253W, strain hxk2, stronger effect = lower value",0.904 (active)
same,normalized growth,"locus YGR135W, strain pre9, stronger effect = lower value",0.877 (active)
same,normalized growth,"locus YGR229C, strain SMI1, stronger effect = lower value",0.971
same,normalized growth,"locus YGR252W, strain gcn5, stronger effect = lower value",0.9
same,normalized growth,"locus YHR013C, strain ard1, stronger effect = lower value",0.857
same,normalized growth,"locus YHR027C, strain rpn1, stronger effect = lower value",0.954
same,normalized growth,"locus YHR030C, strain SLT2, stronger effect = lower value",0.997 and 0.996
same,normalized growth,"locus YHR079C, strain IRE1 (second series), stronger effect = lower value",0.984
same,normalized growth,"locus YHR079C, strain IRE1, stronger effect = lower value",0.972
same,normalized growth,"locus YHR094C, strain hxt1, stronger effect = lower value",0.986
same,normalized growth,"locus YHR129C, strain ARP1, stronger effect = lower value",0.988
same,normalized growth,"locus YHR142W, strain chs7, stronger effect = lower value",0.888
same,normalized growth,"locus YHR200W, strain rpn10, stronger effect = lower value",0.994
same,normalized growth,"locus YIL066C, strain RNR3, stronger effect = lower value",0.974
same,normalized growth,"locus YIL073C, strain SPO22, stronger effect = lower value",1.74 [resistant] (active)
same,normalized growth,"locus YIL125W, strain kgd1, stronger effect = lower value",0.993
same,normalized growth,"locus YIR030C, strain dcg1, stronger effect = lower value",0.99
same,normalized growth,"locus YJL092W, strain hpr5, stronger effect = lower value",0.917 (active)
same,normalized growth,"locus YJL095W, strain BCK1 (second series), stronger effect = lower value",0.991
same,normalized growth,"locus YJL095W, strain BCK1, stronger effect = lower value",0.923 and 0.988
same,normalized growth,"locus YJL115W, strain asf1, stronger effect = lower value",0.976
same,normalized growth,"locus YJL129C, strain trk1, stronger effect = lower value",0.972
same,normalized growth,"locus YJL134W, strain LCB3, stronger effect = lower value",0.998
same,normalized growth,"locus YJL154C, strain vps35, stronger effect = lower value",0.962
same,normalized growth,"locus YJL164C, strain tpk1, stronger effect = lower value",0.957
same,normalized growth,"locus YJL166W, strain qcr8, stronger effect = lower value",0.974
same,normalized growth,"locus YJL168C, strain set2, stronger effect = lower value",0.994
same,normalized growth,"locus YJL187C, strain SWE1 (second series), stronger effect = lower value",0.976
same,normalized growth,"locus YJL187C, strain SWE1, stronger effect = lower value",0.982
same,normalized growth,"locus YJR043C, strain POL32, stronger effect = lower value",0.998
